# Calb FLC = C. albicans growth modulation with fluconazole. AID 1979. growth inhibition, % (concentration not given with the values). C. albicans CaCi-2 (fluconazole-resistant clinical isolate) + fluconazole, Alamar Blue growth, 48 h. actives 0.57% (n = 300,000);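 active means growth inhibition above about 58% in most replicates, limit read from the data, passing the limit was not always enough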;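 further: all wells also contain fluconazole at 8 µg/ml as a sub-toxic cotreatment; 0% = median of DMSO wells and 100% = median of geldanamycin control wells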
# IDE cell activ = boosts human insulin-degrading enzyme activity in HEK cells; P14735; activation, % at 5.96 µM; FAbeta-B cleavage, fluorescence polarization; 0% vehicle, 100% cell-free pure enzyme wells; AID 493087; actives 0.073% (n = 340,000);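 active means activation above the mean of all tested compounds plus 3 SD, set per screening campaign, cut at about 17% in these data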
# Target sequence (P14735 whole entry, looked up): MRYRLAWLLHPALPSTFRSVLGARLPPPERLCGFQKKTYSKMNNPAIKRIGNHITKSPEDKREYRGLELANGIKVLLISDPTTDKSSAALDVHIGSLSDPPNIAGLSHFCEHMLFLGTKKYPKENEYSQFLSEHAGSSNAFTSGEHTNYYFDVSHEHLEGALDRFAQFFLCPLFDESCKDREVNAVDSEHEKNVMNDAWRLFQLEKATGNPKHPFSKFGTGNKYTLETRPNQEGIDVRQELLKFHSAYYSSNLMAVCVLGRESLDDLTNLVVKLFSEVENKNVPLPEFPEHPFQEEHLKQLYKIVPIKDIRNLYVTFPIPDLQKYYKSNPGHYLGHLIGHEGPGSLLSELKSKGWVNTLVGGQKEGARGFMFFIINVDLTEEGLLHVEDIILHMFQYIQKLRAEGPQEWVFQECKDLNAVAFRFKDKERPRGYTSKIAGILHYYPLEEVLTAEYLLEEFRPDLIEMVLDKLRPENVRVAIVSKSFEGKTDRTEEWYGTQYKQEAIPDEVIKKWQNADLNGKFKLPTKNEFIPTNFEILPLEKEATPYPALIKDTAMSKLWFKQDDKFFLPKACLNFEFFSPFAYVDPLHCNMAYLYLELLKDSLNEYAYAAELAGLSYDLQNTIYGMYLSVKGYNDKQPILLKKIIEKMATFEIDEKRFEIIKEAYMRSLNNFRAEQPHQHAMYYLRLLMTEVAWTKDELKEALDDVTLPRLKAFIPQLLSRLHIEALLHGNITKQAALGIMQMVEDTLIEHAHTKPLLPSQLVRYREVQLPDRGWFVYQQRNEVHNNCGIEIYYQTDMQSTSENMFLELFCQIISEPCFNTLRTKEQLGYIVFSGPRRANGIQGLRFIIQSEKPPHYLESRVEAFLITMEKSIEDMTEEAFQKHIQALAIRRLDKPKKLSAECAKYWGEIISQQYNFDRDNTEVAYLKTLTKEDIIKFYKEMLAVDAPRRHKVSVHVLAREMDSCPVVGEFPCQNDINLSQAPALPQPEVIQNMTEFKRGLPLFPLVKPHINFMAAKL
# Rpn11 block = inhibitors of human proteasome Rpn11. human 26S proteasome, Ub4-pepOG fluorescence polarization; 20S core pre-blocked with epoxomicin. inhibition, % at 20 µM. actives 0.59% (n = 360,000);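 active means inhibition at 20 µM, scaled to each plate's controls, above about 33%, limit read from the data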
# TPT1 inh = inhibitors of Candida albicans tRNA 2'-phosphotransferase TPT1; recombinant caTPT1, FP RNA substrate dephosphorylation; inhibition, % at 5 µM; actives 0.81% (n = 300,000); AID 1962;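 active means inhibition above the mean of all tested compounds plus 3 SD, set per screening campaign, cut at about 24% in these data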;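 further: plate controls were DMSO alone for no effect and ferristatin control at 100 nM for full effect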
# Rin1 Abl inh = blocks binding of human Rin1 to Abl. TR-FRET Rin1/Abl binding, biochemical. actives 0.4% (n = 360,000). inhibition, % at 7.35 µM. AID 588664. P00519+Q13671; in the data active means inhibition above about 5%, passing the limit was not always enough
# IDE inh = cellular human IDE inhibition | HEK cells, FAbetaB cleavage, fluorescence polarization | inhibition, % at 5.59 µM | actives 0.41% (n = 320,000) | AID 434962;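 active means percent inhibition above the average of all tested compounds plus 3 SD, set per screening campaign, cut at about 16% in these data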;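 further: IDE supplied by intact live HEK cells; FP after avidin binding of uncleaved biotin substrate so inhibition keeps polarization high; 0% = DMSO wells and 100% = 60 µM reference IDE inhibitor Ii1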
# IDE cell inh cf = cellular human IDE inhibition, confirmation; AID 435028; inhibition, % at 5.59 µM; HEK cells, FAbetaB cleavage, fluorescence polarization; actives 51% (n = 1,200); shares compounds with IDE inh;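 active means mean inhibition across triplicate wells above the cutoff set by the earlier primary insulin-degrading enzyme screen, cut at about 16% in these data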;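 further: 0% = DMSO wells and 100% = 60 µM reference IDE inhibitor Ii1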
# HEK293 tox = counter-screen for IDE inhibitors: cytotoxicity in HEK cells | HEK293 cytotoxicity, ATP luminescence | actives 28% (n = 1,200) | shares compounds with IDE inh | inhibition, % at 5.59 µM; in the data active means inhibition above about 22%;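 further: 0% = vehicle wells and 100% = reference cytotoxic drug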
# The depositor's hits bear a star; ? = inconclusive; · = no result given. Rows were chosen to be rich in hits. Some 2.3% of all compounds tested hit in one or more screens of this group.
SMILES,Calb FLC,IDE cell activ,Rpn11 block,TPT1 inh,Rin1 Abl inh,IDE inh,IDE cell inh cf,HEK293 tox
CCOc1ccccc1NC(=O)CN(C)S(=O)(=O)c1ccc2[nH]c(=O)oc2c1,-5,-1,-2,-2,-1,2,·,·
O=C(N/N=C\c1ccc([N+](=O)[O-])o1)c1cncc(Br)c1,-2,9,-6,0,-1,0,·,·
CCOC(=O)Cn1cc(C=O)c2ccccc21,-2,-2,3,3,0,5,·,·
COc1ccc(C(=O)N/C(=C/c2cccs2)C(=O)NN)cc1OC,3,-22,-4,-4,-2,22*,-2,11
O=C1Nc2ccccc2Oc2cc([N+](=O)[O-])ccc21,2,4,17,12,1,3,·,·
O=C(N/N=C/C=C\c1ccccc1[N+](=O)[O-])c1cccs1,-12,4,-2,-3,-5,6,·,·
CC(C)CNc1ncnc2c1cnn2Cc1ccccc1Cl,1,-11,-9,1,2,17*,9,12
Cc1ccccc1NC(=O)COC(=O)c1ccc(C)c(S(=O)(=O)N2CCCCC2)c1,·,·,3,·,-1,·,·,·
N#Cc1cccc(S(=O)(=O)N2CCN(c3ccnc4cc(Cl)ccc34)CC2)c1,33,-34,-8,3,0,20*,8,17
Cc1cccc(NC(=O)C2CCCN(S(=O)(=O)c3ccc4c(c3)oc(=O)n4C)C2)c1 (stereo not drawn),-6,4,-2,-1,1,2,·,·
COc1cc(C(=O)N2CCN(C(=O)C3COc4ccccc4O3)CC2)cc(OC)c1OC (stereo not drawn),-2,-15,5,-2,-1,23*,16,9
CCC(C)(C)n1nnnc1C(c1ccc2ncccc2c1)N1CCN(c2nc3ccccc3s2)CC1 (stereo not drawn),21,-10,7,-1,5,18*,11,26*
Cc1ccc(C(=O)/C=C/c2cc(Br)cc(Br)c2O)o1,55,-13,7,9,-3,16*,26*,21
COc1ccccc1NC(=O)CSc1nnnn1-c1ccccc1F,3,6,4,1,-2,1,·,·
CCOC(=O)c1ccccc1OCc1cc(/C=N/NC(=O)c2cccnc2)ccc1OC,1,-2,0,1,-2,-5,·,·
CCOc1ccc2[nH]c3c(NCCc4ccc(OC)c(OC)c4)ncnc3c2c1,9,-25,10,1,-1,17*,9,41*
CCCCOCCCNc1ncnc2c1[nH]c1ccccc12,-32,-21,0,0,-2,25*,4,73*
CC(=O)c1ccc(NC(=O)Cn2cnc(S(=O)(=O)N3CCc4ccccc43)c2)cc1,6,5,5,-3,6,-14,·,·
CCOc1ncccc1C(=O)Nc1cc(S(=O)(=O)N2CCOCC2)ccc1OCC(F)(F)F,·,3,0,·,0,9,·,·
COC(=O)c1cc(C(=O)c2cc(F)ccc2O)cn2c(=O)c3c(C)c(C)sc3nc12,-13,3,32,5,-2,5,·,·
Cc1cnc([N+](=O)[O-])n1CCOC(=O)NC(=O)c1ccccc1,3,1,-3,2,-2,1,·,·
Cn1c(N/N=C/c2c[nH]c3ccccc23)nc2ccccc21,84*,-9,16,0,-5,29*,0,63*
CCCCc1nn2c(N)c(/C=C3\C=Nc4ccccc43)c(=O)nc2s1,19,0,21,5,0,-2,·,·
COc1ccc2c(c1)CC/C(=C/c1ccco1)C2=O,0,-4,7,15,-2,19*,2,15
COc1ccccc1CNC(=O)C(=O)NCCC1CCCCN1S(=O)(=O)c1ccc(C)cc1 (stereo not drawn),-13,1,0,1,-4,8,·,·
SMILES,Calb FLC,IDE cell activ,Rpn11 block,TPT1 inh,Rin1 Abl inh,IDE inh,IDE cell inh cf,HEK293 tox
COc1ccc(NC(=O)N(C)C[C@H]2OCCCC[C@@H](C)Oc3ccc(N(C)C)cc3C(=O)N([C@H](C)CO)C[C@@H]2C)cc1,·,·,2,·,-1,·,·,·
Cn1c(=O)c2cc(S(=O)(=O)NC(C(=O)Nc3cccnc3)c3ccccc3)ccc2n(C)c1=O (stereo not drawn),·,5,-4,-2,-1,2,·,·
COC(=O)C1=C(C)OC(N)=C(C#N)C1c1ccccc1F (stereo not drawn),4,1,-4,1,0,-5,·,·
Cc1ccc(S(=O)(=O)N2CCCN(C(=O)c3cc4ccccc4[nH]3)CC2)cc1,27,-16,-9,4,-2,16*,5,9
COc1ccccc1NC(=O)N1CCN(c2cc(-c3ccccc3)nc3ncnn23)CC1,20,-15,-8,-3,1,19*,0,23*
CCOC(=O)c1c(NC(=O)CCNCc2ccco2)sc2c1CCC2,-9,·,·,0,·,4,·,·
COc1ccc(N2CCN(S(=O)(=O)CCNC(=O)C3CC(=O)N(c4ccccc4)C3)CC2)cc1 (stereo not drawn),-8,0,-5,-1,-3,5,·,·
COc1ccc(OCCNC(=O)Nc2cc(F)c(F)cc2Cl)cc1,28,-9,-1,0,1,18*,3,6
CCOC(=O)c1c(C)[nH]c(C(=O)Cn2nnc(-c3ccccc3Cl)n2)c1C,32,-19,1,-4,-3,19*,4,15
CCOc1cc(C(C(=O)NCC2CCCO2)N(C(=O)Cn2nnc3ccccc32)c2ccc(OC)c(OC)c2)ccc1O (stereo not drawn),5,-5,1,-4,-1,7,·,·
O=C(COc1ccc(S(=O)(=O)N2CCOCC2)cc1)N1CCN(c2ccccc2)CC1,0,-11,-3,-2,2,21*,10,22*
Fc1cccc2sc(Nc3nnc(-c4ccccc4)o3)nc12,-1,6,24,-4,-1,-4,·,·
COc1ccccc1NC(=O)Cc1nc(=O)[nH]c(=O)[nH]1,·,·,0,·,-2,·,·,·
COc1ccc2c(=O)c(Oc3ccc(C(=O)O)cc3)c(C(F)(F)F)oc2c1,-3,1,1,-2,-2,18*,4,7
COc1ccccc1NC(=O)N1CCN(c2ccnc3cc(Cl)ccc23)CC1,20,-28,-3,1,-1,23*,15,12
COc1ccc(-c2cc(-c3ccc(OC)c(OC)c3)n[nH]2)c(O)c1,?,-4,-8,-5,4,17*,8,14
O=C(Cc1ccc2c(c1)OCCO2)Nc1cccc(S(=O)(=O)N2CCOCC2)c1,·,3,-1,·,6,1,·,·

# High-throughput results as filed in PubChem BioAssay.
